Data taken from paper PMC11995724, “Antibiotic target discovery by integrated phenotypic and activity-based profiling of electrophilic fragments” (Cell chemical biology, 2025).
Out of some 3,200 compounds screened, about 75 (2%) showed an effect of 50% or more. This excerpt belongs to a sample that is enriched for strong results.

Test system: T1, S. aureus MSSA476
T1 construct: MSSA476
Parameters: species or system S. aureus MSSA476 (TSB) or V. cholerae SAD30 (LB); 384-well bacterial growth screen at 25 uM, OD600 relative to DMSO control
Conditions: relative growth, OD600, TSB; 25 µM; inhibitor

| Structure (SMILES) | % of control remaining [%] |
| --- | --- |
| Cc1cc(C(=O)CCl)c(C)n1Cc1ccccc1 [10-M14, 1-(1-benzyl-2,5-dimethyl-1H-pyrrol-3-yl)-2-chloroethan-1-one] | 143.438 |
| C=CC(=O)N1CCC(c2ncc(C(=O)O)o2)CC1 [2-G19, 2-[1-(prop-2-enoyl)piperidin-4-yl]-1,3-oxazole-5-carboxylic acid] | 116.275 |
| CC(=O)c1cccc(S(=O)(=O)N2CCN(C(=O)CCl)CC2)c1 [4-F05, 1-[4-(3-acetylbenzenesulfonyl)piperazin-1-yl]-2-chloroethan-1-one] | 105.574 |
| C=CC(=O)N1CCC(C(=O)N2CCN(CC(C)C)C(=O)C2C)CC1 (stereo not drawn) [2-B08, 3-methyl-1-(2-methylpropyl)-4-[1-(prop-2-enoyl)piperidine-4-carbonyl]piperazin-2-one] | 92.6023 |
| O=C(CCl)c1cc2c3c(c1)CC(=O)N3CCC2 [10-G16, 6-(2-chloroacetyl)-1-azatricyclo[6.3.1.0,4,12]dodeca-4(12),5,7-trien-2-one] | 130.938 |
| O=C(CCl)N(Cc1ccc(F)cc1)C1CCCCC1 [4-I13, 2-chloro-N-cyclohexyl-N-[(4-fluorophenyl)methyl]acetamide] | 87.6608 |
| O=C1C=CC(=O)N1CCc1ccccc1F [10-G03, 1-[2-(2-fluorophenyl)ethyl]-2,5-dihydro-1H-pyrrole-2,5-dione] | 4.375 |
| Cc1cc(C(=O)CCl)c(F)cc1F [10-O03, 2-chloro-1-(2,4-difluoro-5-methylphenyl)ethan-1-one] | 143.438 |
| COc1ccc(N2C(=O)C=CC2=O)c([N+](=O)[O-])c1 [10-L11, 1-(4-methoxy-2-nitrophenyl)-2,5-dihydro-1H-pyrrole-2,5-dione] | 100 |
| CC(C)n1ccnc1C(=O)CCl [10-H10, 2-chloro-1-[1-(propan-2-yl)-1H-imidazol-2-yl]ethan-1-one] | 2.1875 |
| C=CC(=O)NCc1cc(Cl)cc(S(C)(=O)=O)c1 [3-N15, N-[(3-chloro-5-methanesulfonylphenyl)methyl]prop-2-enamide] | 97.5185 |
| CC(C)C(=O)Nc1ccc(C(=O)CCl)cc1 [10-D04, N-[4-(2-chloroacetyl)phenyl]-2-methylpropanamide] | 4.6875 |
| C=CC(=O)NCCc1ccccc1OC [2-O03, N-[2-(2-methoxyphenyl)ethyl]prop-2-enamide] | 95.7354 |
| COc1cc(Cl)c(C)cc1N1C(=O)C=CC1=O [10-B15, 1-(4-chloro-2-methoxy-5-methylphenyl)-2,5-dihydro-1H-pyrrole-2,5-dione] | 91.875 |
| O=CN1CCc2cc(C(=O)CCl)ccc21 [10-K20, 5-(2-chloroacetyl)-2,3-dihydro-1H-indole-1-carbaldehyde] | 102.813 |
| C=CC(=O)NCc1ncoc1C(F)(F)F [3-E18, N-{[5-(trifluoromethyl)-1,3-oxazol-4-yl]methyl}prop-2-enamide] | 106.922 |
| Cc1cccc(-n2c(C)cc(C(=O)CCl)c2C)c1 [10-A22, 2-chloro-1-[2,5-dimethyl-1-(3-methylphenyl)-1H-pyrrol-3-yl]ethan-1-one] | 138.438 |
| Cl.O=C(CCl)NC1CCN(Cc2ccccc2)CC1 [5-E19, N-(1-benzylpiperidin-4-yl)-2-chloroacetamide hydrochloride] | 109.654 |
| Cc1ccc(C2=NN(C(=O)CCl)C(c3cccs3)C2)cc1 (stereo not drawn) [4-O22, 2-chloro-1-[3-(4-methylphenyl)-5-(thiophen-2-yl)-4,5-dihydro-1H-pyrazol-1-yl]ethan-1-one] | 88.0419 |
| COc1ccccc1N1C(=O)C=CC1=O [10-O10, 1-(2-methoxyphenyl)-2,5-dihydro-1H-pyrrole-2,5-dione] | 118.438 |
| Cc1cc(C(=O)CCl)c(C)n1-c1cccc([N+](=O)[O-])c1 [10-B16, 2-chloro-1-[2,5-dimethyl-1-(3-nitrophenyl)-1H-pyrrol-3-yl]ethan-1-one] | 136.563 |
| Cc1cc(C(=O)CCl)c(C)n1-c1ccc2c(c1)OCO2 [10-K14, 1-[1-(1,3-dioxaindan-5-yl)-2,5-dimethyl-1H-pyrrol-3-yl]-2-chloroethan-1-one] | 139.375 |
| COc1cc(NC(=O)CCl)cc(OC)c1 [4-G09, 2-chloro-N-(3,5-dimethoxyphenyl)acetamide] | 119.295 |

| Structure (SMILES) | % of control remaining [%] |
| --- | --- |
| C=CCNC(=O)C(C#N)=Cc1sccc1C [9-P07, 2-cyano-3-(3-methylthiophen-2-yl)-N-(prop-2-en-1-yl)prop-2-enamide] | 115.955 |
| C=CC(=O)N(CC)CC(=O)N1CCCC1c1ccc(F)cc1C (stereo not drawn) [2-F08, N-ethyl-N-{2-[2-(4-fluoro-2-methylphenyl)pyrrolidin-1-yl]-2-oxoethyl}prop-2-enamide] | 97.1279 |
| Cc1ccccc1-n1c(C)cc(C(=O)CCl)c1C [10-H20, 2-chloro-1-[2,5-dimethyl-1-(2-methylphenyl)-1H-pyrrol-3-yl]ethan-1-one] | 118.75 |
| C=CC(=O)N1CCC(C(=O)Nc2ccc(CC)cc2)CC1 [3-J12, N-(4-ethylphenyl)-1-(prop-2-enoyl)piperidine-4-carboxamide] | 97.5185 |
| N#Cc1c(NC(=O)CCl)oc(-c2ccco2)c1-c1ccco1 [5-D10, 2-chloro-N-[4'-cyano-2'-(furan-2-yl)-[2,3'-bifuran]-5'-yl]acetamide] | 66.6667 |
| Cc1csc(-n2c(C)cc(C(=O)CCl)c2C)n1 [10-G05, 2-chloro-1-[2,5-dimethyl-1-(4-methyl-1,3-thiazol-2-yl)-1H-pyrrol-3-yl]ethan-1-one] | 121.563 |
| CCC(=O)N1CCc2cc(C(=O)CCl)ccc21 [10-C22, 1-[5-(2-chloroacetyl)-2,3-dihydro-1H-indol-1-yl]propan-1-one] | 125.938 |
| CC1CCN(C(=O)CCl)c2cc(C(F)(F)F)ccc2S1 (stereo not drawn) [5-J07, 2-chloro-1-[2-methyl-7-(trifluoromethyl)-2,3,4,5-tetrahydro-1,5-benzothiazepin-5-yl]ethan-1-one] | 106.011 |
| N#CC(=Cc1ccc([N+](=O)[O-])c(Cl)c1)C(=O)NC1CCCCC1 [8-B08, 3-(3-chloro-4-nitrophenyl)-2-cyano-N-cyclohexylprop-2-enamide] | 29.8755 |
| Cc1cc(C(=O)CCl)c(C)n1-c1ccc(Cl)cc1 [10-H18, 2-chloro-1-[1-(4-chlorophenyl)-2,5-dimethyl-1H-pyrrol-3-yl]ethan-1-one] | -0.625 |
| CCn1ccc(CN(C)C(=O)CCl)n1 [5-K06, 2-chloro-N-[(1-ethyl-1H-pyrazol-3-yl)methyl]-N-methylacetamide] | 77.5956 |
| Cl.O=C(CCl)NCC(c1ccccc1Cl)N1CCCC1 (stereo not drawn) [6-G17, 2-chloro-N-[2-(2-chlorophenyl)-2-(pyrrolidin-1-yl)ethyl]acetamide hydrochloride] | 101.415 |
| COc1ccc(-n2c(C)cc(C(=O)CCl)c2C)cc1 [10-I12, 2-chloro-1-[1-(4-methoxyphenyl)-2,5-dimethyl-1H-pyrrol-3-yl]ethan-1-one] | 127.813 |
| Cc1nn(-c2ccccc2)c(C)c1CN(C)C(=O)CCl [7-B03, 2-chloro-N-[(3,5-dimethyl-1-phenyl-1H-pyrazol-4-yl)methyl]-N-methylacetamide] | 93.5636 |
| COCC(C)NC(=O)C(C#N)=Cc1cccc(F)c1F (stereo not drawn) [9-F09, 2-cyano-3-(2,3-difluorophenyl)-N-(1-methoxypropan-2-yl)prop-2-enamide] | 101.873 |
| C=CC(=O)NCC1=NOCC1 [3-G16, N-[(4,5-dihydro-1,2-oxazol-3-yl)methyl]prop-2-enamide] | 95.7771 |
| Cc1ccc(C=C(C#N)C(=O)Nc2ccccc2C(=O)O)s1 [9-K08, 2-[2-cyano-3-(5-methylthiophen-2-yl)prop-2-enamido]benzoic acid] | 38.0524 |
| O=C(CCl)N1N=C(c2cccs2)CC1c1cccc(O)c1 (stereo not drawn) [6-L04, 2-chloro-1-[5-(3-hydroxyphenyl)-3-(thiophen-2-yl)-4,5-dihydro-1H-pyrazol-1-yl]ethan-1-one] | 3.7561 |
| O=C(CCl)c1cc(Cl)ccc1Cl [10-E16, 2-chloro-1-(2,5-dichlorophenyl)ethan-1-one] | 80 |
| O=C(CCl)NC(Cc1ccccc1)c1ccccc1F (stereo not drawn) [7-N10, 2-chloro-N-[1-(2-fluorophenyl)-2-phenylethyl]acetamide] | 83.5165 |
| Cc1cc(C(=O)CCl)c(C)n1Cc1ccccc1Cl [10-P16, 2-chloro-1-{1-[(2-chlorophenyl)methyl]-2,5-dimethyl-1H-pyrrol-3-yl}ethan-1-one] | 127.813 |
| CC(Cl)C(=O)N(Cc1ccc(Cl)cc1)Cc1cnn(C)c1 (stereo not drawn) [5-P17, 2-chloro-N-[(4-chlorophenyl)methyl]-N-[(1-methyl-1H-pyrazol-4-yl)methyl]propanamide] | 95.4463 |
